Reference: the supplement of paper PMC10849652
The full data set covers some 7,900 targets. This sample favours those with a hit. About 0.6% of all pairs of compound and target were hits. A number with no mark means an inactive call.

Legend:
Assay in all cases: log2 fold change, soluble protein after heating vs DMSO (PISA); higher = thermal stabilisation; K562 cells, 10 uM, 30 min; active = over 0.2 and 3.5 SD of the protein, either way, in both replicates (recomputed)
[1] = compound: NC(=O)Nc1cc(-c2cccc(F)c2)sc1C(=O)N[C@H]1CCCNC1
How it was run: (§1)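 K562 cells at 2×10^6 cells/mL were treated with 10 μM compound for 30 min. Aliquots were heated for 3 min across 48°C-58°C, pooled, and extracted in PBS with 0.5% NP-40 at 4°C; soluble protein was the supernatant after 21,000xg for 90 min. Soluble protein was quantified by TMTpro 16plex LC-MS/MS with channel sums equalised, and reported as log2 fold change in thermal stability against DMSO controls, with values from duplicates.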

[2] = compound: NC(=O)c1cnc(N[C@@H]2CCCC[C@@H]2N)nc1Nc1cccc(-n2nccn2)c1
How it was run: as §1

[3] = compound: NC1(c2ccc(-c3nc4ccn5c(=O)[nH]nc5c4cc3-c3ccccc3)cc2)CCC1
How it was run: as §1

[4] = compound: NCC(=O)Nc1ccc(-n2nc(C(F)(F)F)cc2-c2ccc3c(ccc4ccccc43)c2)cc1
How it was run: as §1

[5] = compound: Nc1ccccc1NC(=O)c1ccc(CNC(=O)OCc2cccnc2)cc1 [entinostat]
How it was run: as §1

[6] = compound: O=C(CCCCCCC(=O)Nc1ccccc1)NO [vorinostat]
How it was run: as §1

[7] = compound: O=C(CCCCCCNC(=O)c1cnc(N(c2ccccc2)c2ccccc2Cl)nc1)NO [citarinostat]
How it was run: as §1

[8] = compound: O=C(O)c1ccc2c(c1)nc(Nc1cccc(Cl)c1)c1ccncc12 [silmitasertib]
How it was run: as §1

[9] = compound: O=C1NC(=O)C(c2cnc3ccccn23)=C1c1cn2c3c(cc(F)cc13)CN(C(=O)N1CCCCC1)CC2
How it was run: as §1

[10] = compound: c1cc(OCCN2CCCCC2)cc(-c2n[nH]c3ccc(-c4nnc[nH]4)cc23)c1
How it was run: as §1

UniProt O95394, sequence (O95394 whole entry, looked up): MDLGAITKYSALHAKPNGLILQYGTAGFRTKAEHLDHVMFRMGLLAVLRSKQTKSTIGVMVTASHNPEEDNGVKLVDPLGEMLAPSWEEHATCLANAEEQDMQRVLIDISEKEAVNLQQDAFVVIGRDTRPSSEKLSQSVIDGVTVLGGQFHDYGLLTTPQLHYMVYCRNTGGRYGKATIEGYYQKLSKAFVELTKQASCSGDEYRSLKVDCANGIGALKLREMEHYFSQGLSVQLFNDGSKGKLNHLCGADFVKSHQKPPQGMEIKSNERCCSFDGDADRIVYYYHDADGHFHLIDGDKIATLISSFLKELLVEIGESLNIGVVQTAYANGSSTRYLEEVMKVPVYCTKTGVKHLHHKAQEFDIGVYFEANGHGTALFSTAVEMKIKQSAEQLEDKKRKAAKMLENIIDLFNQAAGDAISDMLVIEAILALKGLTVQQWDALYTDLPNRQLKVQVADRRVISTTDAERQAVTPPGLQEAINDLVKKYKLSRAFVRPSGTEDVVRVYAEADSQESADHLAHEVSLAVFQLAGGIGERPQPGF
UniProt Q8NCC3, sequence (Q8NCC3 whole entry, looked up): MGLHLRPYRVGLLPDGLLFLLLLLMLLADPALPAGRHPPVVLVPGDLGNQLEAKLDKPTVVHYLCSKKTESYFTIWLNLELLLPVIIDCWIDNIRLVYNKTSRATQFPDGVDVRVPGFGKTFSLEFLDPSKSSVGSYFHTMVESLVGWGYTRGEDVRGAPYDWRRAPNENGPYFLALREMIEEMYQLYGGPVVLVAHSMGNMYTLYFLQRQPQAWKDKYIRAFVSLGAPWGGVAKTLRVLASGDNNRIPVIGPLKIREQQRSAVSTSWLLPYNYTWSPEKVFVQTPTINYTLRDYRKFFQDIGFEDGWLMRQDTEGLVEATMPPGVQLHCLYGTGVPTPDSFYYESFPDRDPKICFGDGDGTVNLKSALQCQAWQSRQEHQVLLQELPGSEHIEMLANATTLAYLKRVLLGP
UniProt O15067, sequence (O15067 whole entry, looked up): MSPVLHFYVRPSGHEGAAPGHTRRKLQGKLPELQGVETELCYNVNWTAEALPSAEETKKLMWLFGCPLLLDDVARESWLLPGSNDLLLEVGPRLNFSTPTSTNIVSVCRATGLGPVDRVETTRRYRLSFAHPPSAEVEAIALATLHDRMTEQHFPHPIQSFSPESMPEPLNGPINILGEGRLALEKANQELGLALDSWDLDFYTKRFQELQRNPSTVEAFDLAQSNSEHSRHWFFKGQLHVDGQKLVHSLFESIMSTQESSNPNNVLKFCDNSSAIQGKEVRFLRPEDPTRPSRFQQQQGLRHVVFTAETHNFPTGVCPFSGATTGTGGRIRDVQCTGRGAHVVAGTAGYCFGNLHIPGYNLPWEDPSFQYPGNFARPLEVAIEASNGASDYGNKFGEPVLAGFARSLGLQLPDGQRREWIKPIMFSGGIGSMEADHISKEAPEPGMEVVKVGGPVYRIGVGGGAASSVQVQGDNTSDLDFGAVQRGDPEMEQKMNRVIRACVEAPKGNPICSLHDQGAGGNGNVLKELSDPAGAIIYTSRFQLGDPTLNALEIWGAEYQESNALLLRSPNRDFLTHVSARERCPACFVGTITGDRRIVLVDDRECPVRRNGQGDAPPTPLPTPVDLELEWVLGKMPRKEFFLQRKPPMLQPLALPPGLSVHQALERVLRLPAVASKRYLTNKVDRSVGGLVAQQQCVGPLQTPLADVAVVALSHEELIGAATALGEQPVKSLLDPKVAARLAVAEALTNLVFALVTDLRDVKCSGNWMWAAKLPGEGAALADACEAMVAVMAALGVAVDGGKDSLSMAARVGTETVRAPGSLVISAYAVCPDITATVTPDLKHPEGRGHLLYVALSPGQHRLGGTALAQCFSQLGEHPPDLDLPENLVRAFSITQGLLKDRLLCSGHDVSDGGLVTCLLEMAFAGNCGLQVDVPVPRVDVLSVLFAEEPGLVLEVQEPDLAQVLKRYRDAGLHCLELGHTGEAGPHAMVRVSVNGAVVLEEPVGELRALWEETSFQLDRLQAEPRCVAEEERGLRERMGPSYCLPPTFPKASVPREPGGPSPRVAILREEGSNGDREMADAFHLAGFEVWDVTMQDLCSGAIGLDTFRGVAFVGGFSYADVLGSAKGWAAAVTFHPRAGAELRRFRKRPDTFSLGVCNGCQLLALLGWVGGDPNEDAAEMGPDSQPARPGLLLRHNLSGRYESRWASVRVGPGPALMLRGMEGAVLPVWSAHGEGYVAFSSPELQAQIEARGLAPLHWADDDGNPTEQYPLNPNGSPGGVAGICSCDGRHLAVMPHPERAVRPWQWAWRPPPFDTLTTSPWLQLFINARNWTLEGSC
UniProt Q9Y2I7, sequence (Q9Y2I7 whole entry, looked up): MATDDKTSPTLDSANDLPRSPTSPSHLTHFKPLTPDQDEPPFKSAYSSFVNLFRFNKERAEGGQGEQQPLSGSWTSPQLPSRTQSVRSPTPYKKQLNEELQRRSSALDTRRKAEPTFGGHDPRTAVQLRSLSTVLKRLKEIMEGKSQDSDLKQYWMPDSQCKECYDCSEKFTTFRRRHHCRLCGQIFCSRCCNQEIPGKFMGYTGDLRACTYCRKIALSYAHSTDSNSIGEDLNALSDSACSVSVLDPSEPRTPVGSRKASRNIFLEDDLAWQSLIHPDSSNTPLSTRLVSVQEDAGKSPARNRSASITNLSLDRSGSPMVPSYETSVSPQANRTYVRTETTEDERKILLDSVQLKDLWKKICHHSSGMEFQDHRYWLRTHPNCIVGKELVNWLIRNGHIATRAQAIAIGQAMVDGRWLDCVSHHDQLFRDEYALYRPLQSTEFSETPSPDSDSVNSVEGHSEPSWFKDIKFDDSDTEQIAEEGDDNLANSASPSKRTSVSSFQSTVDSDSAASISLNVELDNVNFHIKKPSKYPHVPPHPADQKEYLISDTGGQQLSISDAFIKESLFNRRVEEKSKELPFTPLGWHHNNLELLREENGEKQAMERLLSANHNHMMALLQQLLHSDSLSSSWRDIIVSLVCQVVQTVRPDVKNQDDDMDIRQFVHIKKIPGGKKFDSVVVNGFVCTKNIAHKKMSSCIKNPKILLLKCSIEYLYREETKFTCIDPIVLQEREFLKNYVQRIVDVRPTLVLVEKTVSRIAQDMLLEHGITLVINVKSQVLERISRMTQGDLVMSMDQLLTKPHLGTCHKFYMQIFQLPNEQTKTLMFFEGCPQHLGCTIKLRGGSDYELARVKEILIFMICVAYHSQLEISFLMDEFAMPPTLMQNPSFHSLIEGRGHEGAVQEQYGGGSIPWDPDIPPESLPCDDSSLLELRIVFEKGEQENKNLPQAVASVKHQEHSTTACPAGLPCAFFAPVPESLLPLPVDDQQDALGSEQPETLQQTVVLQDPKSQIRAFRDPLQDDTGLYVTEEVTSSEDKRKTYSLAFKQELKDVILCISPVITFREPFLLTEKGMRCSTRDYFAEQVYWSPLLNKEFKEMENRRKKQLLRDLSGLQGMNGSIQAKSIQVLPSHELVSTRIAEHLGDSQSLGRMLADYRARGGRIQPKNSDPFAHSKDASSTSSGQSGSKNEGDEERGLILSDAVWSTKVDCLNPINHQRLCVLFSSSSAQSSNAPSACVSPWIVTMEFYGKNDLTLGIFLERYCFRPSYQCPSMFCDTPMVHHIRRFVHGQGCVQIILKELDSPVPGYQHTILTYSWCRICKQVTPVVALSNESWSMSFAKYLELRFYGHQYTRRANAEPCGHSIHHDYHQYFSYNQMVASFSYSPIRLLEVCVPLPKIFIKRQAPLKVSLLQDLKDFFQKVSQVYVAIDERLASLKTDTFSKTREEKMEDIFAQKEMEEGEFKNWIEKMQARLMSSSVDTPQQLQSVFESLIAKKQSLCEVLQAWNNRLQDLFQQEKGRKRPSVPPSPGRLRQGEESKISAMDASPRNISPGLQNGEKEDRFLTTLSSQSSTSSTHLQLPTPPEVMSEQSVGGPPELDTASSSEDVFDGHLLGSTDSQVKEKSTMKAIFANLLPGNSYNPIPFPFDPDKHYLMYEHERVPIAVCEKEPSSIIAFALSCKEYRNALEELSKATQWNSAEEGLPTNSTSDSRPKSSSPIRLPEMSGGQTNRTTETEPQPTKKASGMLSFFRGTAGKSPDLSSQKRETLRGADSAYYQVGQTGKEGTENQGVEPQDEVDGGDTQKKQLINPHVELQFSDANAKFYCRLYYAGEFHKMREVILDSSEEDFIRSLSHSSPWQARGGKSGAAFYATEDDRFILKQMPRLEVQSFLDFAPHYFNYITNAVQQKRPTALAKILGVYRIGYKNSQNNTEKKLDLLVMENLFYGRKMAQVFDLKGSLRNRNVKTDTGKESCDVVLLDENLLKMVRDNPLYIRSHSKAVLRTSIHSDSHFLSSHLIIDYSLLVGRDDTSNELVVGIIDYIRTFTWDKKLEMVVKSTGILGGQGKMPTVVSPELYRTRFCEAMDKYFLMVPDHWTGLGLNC
UniProt Q8WWY3, sequence (Q8WWY3 whole entry, looked up): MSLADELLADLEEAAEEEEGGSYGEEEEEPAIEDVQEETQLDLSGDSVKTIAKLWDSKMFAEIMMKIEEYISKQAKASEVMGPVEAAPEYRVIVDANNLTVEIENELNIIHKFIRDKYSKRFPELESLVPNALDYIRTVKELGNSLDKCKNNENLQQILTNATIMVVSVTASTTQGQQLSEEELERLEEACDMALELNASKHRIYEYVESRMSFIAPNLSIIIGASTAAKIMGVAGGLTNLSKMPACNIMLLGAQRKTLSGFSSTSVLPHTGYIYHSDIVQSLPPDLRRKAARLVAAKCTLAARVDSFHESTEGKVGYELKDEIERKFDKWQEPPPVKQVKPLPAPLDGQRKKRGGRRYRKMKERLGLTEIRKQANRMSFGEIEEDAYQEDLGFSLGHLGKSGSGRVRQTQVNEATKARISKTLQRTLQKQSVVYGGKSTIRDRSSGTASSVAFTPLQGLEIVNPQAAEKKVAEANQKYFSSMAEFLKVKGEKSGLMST
UniProt Q9UKL6, sequence (Q9UKL6 whole entry, looked up): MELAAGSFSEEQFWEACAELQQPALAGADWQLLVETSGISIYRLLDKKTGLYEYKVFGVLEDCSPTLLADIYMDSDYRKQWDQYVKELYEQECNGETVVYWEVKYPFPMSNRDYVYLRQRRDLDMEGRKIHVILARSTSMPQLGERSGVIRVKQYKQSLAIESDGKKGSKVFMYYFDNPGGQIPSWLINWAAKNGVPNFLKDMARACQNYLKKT

Row | Target | log2 fold change [1] | log2 fold change [2] | log2 fold change [3] | log2 fold change [4] | log2 fold change [5] | log2 fold change [6] | log2 fold change [7] | log2 fold change [8] | log2 fold change [9] | log2 fold change [10]
1 | PSMD5 (UniProt Q16401) | -0.001 | 0.009 | -0.094 | -0.009 | 0.01 | 0.008 | 0.033 | 0.038 | -0.032 | -0.009
2 | POLR2G (UniProt P62487) | 0.061 | 0.153 | -0.008 | 0.003 | -0.034 | -0.148 | -0.009 | 0.004 | 0.009 | -0.037
3 | PTPA (UniProt Q15257) | -0.022 | 0.001 | -0.021 | 0.028 | 0 | 0.004 | 0.028 | -0.027 | -0.021 | -0.015
4 | PCTP (UniProt Q9UKL6) | -0.078 | -0.07 | -0.023 | -0.092 | 0.065 | -0.051 | 0.003 | 0.043 | -0.061 | 0.363
5 | PSMC5 (UniProt P62195) | 0.034 | -0.001 | 0.007 | 0.054 | -0.021 | -0.004 | -0.021 | -0.005 | 0.063 | -0.075
6 | PPP2R5C isoform 4 (UniProt Q13362) | -0.035 | 0.079 | -0.064 | -0.065 | 0.012 | -0.033 | 0.055 | -0.015 | -0.022 | 0.058
7 | PCNT (UniProt O95613) | -0.341 | -0.277 | -0.106 | -0.294 | -0.129 | -0.137 | -0.076 | 0.11 | -0.142 | -0.233
8 | PRKCQ (UniProt Q04759) | -0.337 (active) | -0.135 | -0.198 | -0.052 | 0.002 | 0.035 | 0.001 | 0.002 | -0.021 | -0.187
9 | PDS5B (UniProt Q9NTI5) | -0.07 | -0.12 | -0.043 | -0.167 | -0.036 | -0.043 | 0.046 | 0.027 | -0.08 | 0.03
10 | PTRHD1 (UniProt Q6GMV3) | -0.02 | 0.037 | -0.009 | 0.03 | 0.095 | -0.099 | 0.026 | -0.006 | -0.065 | -0.006
11 | PFAS (UniProt O15067) | 0.06 | -0.075 | -0.012 | -0.054 | 0.134 | 0.042 | 0.049 | -0.119 | -0.052 | 0.142
12 | POP1 (UniProt Q99575) | 0.072 | 0.025 | 0.03 | 0.045 | -0.019 | -0.013 | -0.003 | -0.011 | 0.038 | -0.128
13 | PPP2R5A (UniProt Q15172) | 0.098 | 0.009 | -0.254 (active) | -0.013 | 0.094 | 0.106 | 0.114 | -0.059 | -0.044 | -0.021
14 | PIP4P1 isoform 2 (UniProt Q86T03) | 0.012 | 0.086 | -0.326 | 0.095 | 0.042 | -0.019 | 0.01 | 0.054 | 0.043 | -0.031
15 | PSMD2 (UniProt Q13200) | -0.018 | 0.012 | 0.005 | 0.038 | -0.024 | 0.01 | -0.006 | -0.018 | 0.03 | -0.082
16 | PRPF31 (UniProt Q8WWY3) | -0.076 | -0.138 | -0.241 | -0.065 | 0.071 | 0.182 | 0.042 | -0.038 | -0.194 | -0.038
17 | PARG (UniProt Q86W56) | 0.141 | 0.001 | -0.113 | -0.013 | 0.12 | 0.157 | 0.067 | 0.048 | 0.065 | -0.091
18 | PTPN23 (UniProt Q9H3S7) | -0.039 | 0.011 | -0.081 | -0.063 | 0.06 | 0.05 | 0.05 | 0.037 | -0.065 | -0.024
19 | QRSL1 (UniProt Q9H0R6) | -0.092 | -0.007 | -0.218 | -0.089 | 0.006 | -0.063 | 0.053 | -0.049 | -0.084 | -0.036
20 | PIKFYVE (UniProt Q9Y2I7) | 0.029 | -0.055 | -0.256 | -0.072 | 0.09 | 0.021 | -0.047 | 0.006 | -0.069 | -0.08
21 | PYGL (UniProt P06737) | 0.135 | 0.012 | -0.023 | 0.016 | 0.028 | 0.01 | 0.039 | 0.034 | -0.043 | -0.041
22 | PRUNE1 (UniProt Q86TP1) | -0.004 | -0.012 | -0.179 | 0.052 | 0.041 | 0.04 | 0.006 | 0.138 | -0.107 | 0.018
23 | PLA2G15 (UniProt Q8NCC3) | 0.06 | -0.042 | -0.023 | 0.001 | 0.056 | 0.073 | 0.279 (active) | 0.076 | -0.074 | -0.008
24 | POMK (UniProt Q9H5K3) | 0 | 0.058 | -0.173 | -0.044 | 0.045 | 0.04 | 0.105 | 0.101 | 0.017 | -0.303
25 | PGM3 isoform 4 (UniProt O95394) | -0.039 | -0.118 | -0.147 | -0.063 | 0.015 | 0.061 | 0.046 | -0.012 | -0.008 | -0.024
26 | PBX2 (UniProt P40425) | 0.089 | -0.016 | -0.203 | -0.065 | 0.058 | 0.196 |  | 0.003 | -0.168 | 
27 | POM121 (UniProt Q96HA1) | -0.015 | -0.199 |  | -0.083 | 0.01 | 0.055 | 0.045 |  | 0.05 | -0.045
28 | POLR2I (UniProt P36954) | -0.025 | 0.115 | 0.102 | 0.067 | 0.114 | -0.243 | -0.09 | 0.028 | -0.091 | -0.005
29 | POLD1 (UniProt P28340) | -0.01 | -0.027 | -0.095 | -0.007 | 0.005 | -0.098 | 0.117 | 0.03 | -0.122 | -0.011
30 | PSMD11 (UniProt O00231) | 0.048 | 0.04 | -0.016 | 0.061 | -0.012 | 0.027 | -0.001 | -0.028 | 0.071 | -0.092
